Data: PubChem BioAssay (EPA / NIEHS)
Activity calls are given as the source filed them. Rule for the calls: active = hit-call score of the fitted dose curve at least 0.9, where 1 is the maximum; inactive = score below 0.9.

Assays:
[1] = CEETOX_H295R_CORTISOL: CeeTox H295R High-throughput Steroidogenesis Assay for Cortisol (AID 2283438); conditions: actives raise or lower the signal;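 note: cortisol secreted into medium quantified by LC-MS/MS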
Method in brief: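 Read-out: cortisol in culture medium by reverse-phase C18 HPLC with ESI-positive tandem MS, after MTBE liquid-liquid extraction. Cells: human adrenal H295R, forskolin-primed (10 uM, 48 h) before 48 h chemical exposure in 0.1% DMSO.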

[2] = CEETOX_H295R_DOC: CeeTox H295R High-throughput Steroidogenesis Assay for DOC (AID 2283439); conditions: actives raise or lower the signal
Method in brief: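 Human adrenocortical H295R cells, passages up to 10, received 10 uM forskolin for 48 h before chemical addition. After another 48 h exposure in 0.1% DMSO, secreted DOC was measured by LC-MS/MS, with gain or loss fitted against DMSO controls.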

[3] = CEETOX_H295R_PROG: CeeTox H295R High-throughput Steroidogenesis Assay for Progesterone (PROG) (AID 2283442); conditions: actives raise or lower the signal;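 for AC50: progesterone secreted into medium by H295R cells measured by HPLC-MS/MS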
Method in brief: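 Adrenal H295R line, forskolin-stimulated (10 uM, 48 h) before dosing. 48 h exposure, 0.1% DMSO vehicle. Secreted progesterone by reverse-phase HPLC with ESI+ MS/MS quantification; DMSO-normalised bidirectional curve fit.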

[4] = read-out: Tumor necrosis factor receptor superfamily member 6 (Homo sapiens) (UniProt P25445); assay: LTEA_HepaRG_FAS: Life Technologies and Expression Analysis (LTEA) Assay for Fas cell surface death receptor (FAS) using HepaRG (AID 2283447); conditions: mRNA level, 48 h; actives raise or lower the signal
Method in brief: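 Differentiated HepaRG cells in serum-free induction medium were exposed 48 h to 8 half-log concentrations up to 100 uM in 0.5% DMSO, in duplicate. FAS mRNA was measured by qRT-PCR normalised to ACTB, GAPDH and POLR2A; bidirectional fit versus DMSO.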

[5] = read-out: Fatty acid synthase (Homo sapiens) (UniProt P49327); assay: LTEA_HepaRG_FASN: Life Technologies and Expression Analysis (LTEA) Assay for Fatty Acid Synthase (FASN) using HepaRG (AID 2283448); conditions: mRNA level, 48 h; actives raise or lower the signal;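 for AC50: differentiated human HepaRG liver cells in serum-free induction medium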
Method in brief: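 HepaRG, 48 h exposure, 8-pt half-log series top 100 uM, 0.5% DMSO vehicle, duplicates. Readout: FASN transcript by Fluidigm qRT-PCR; housekeeping-normalized; bidirectional curve fit vs DMSO baseline.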

[6] = read-out: Cyclin D2 (CCND2), CCND2 (gene 894); assay: LTEA_HepaRG_CCND2: Life Technologies and Expression Analysis (LTEA) Assay for Cyclin D2 (CCND2) using HepaRG (AID 2283449); conditions: mRNA level, 48 h; actives raise or lower the signal;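 note: CCND2 transcript measured by TaqMan qRT-PCR and normalised to three housekeeping genes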
Method in brief: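 HepaRG, 48 h dosing, 8-pt half-log curve from 100 uM, 0.5% DMSO; duplicate wells. Readout: CCND2 transcript by microfluidic qRT-PCR, housekeeping-normalised; bidirectional fit vs DMSO baseline.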

[7] = read-out: Cyclin Dependent Kinase Inhibitor 1A (CDKN1A), CDKN1A (gene 1026); assay: LTEA_HepaRG_CDKN1A: Life Technologies and Expression Analysis (LTEA) Assay for Cyclin Dependent Kinase Inhibitor 1A (CDKN1A) using HepaRG (AID 2283450); conditions: mRNA level, 48 h; actives raise or lower the signal
Method in brief: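 Cryopreserved HepaRG cells were plated and cultured 48 h, then switched to serum-free induction medium. Chemicals (eight half-log concentrations, top 100 uM, 0.5% DMSO) were applied for 48 h. Lysates underwent qRT-PCR for CDKN1A with housekeeping normalization.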

[8] = read-out: Cyclin D1 (CCND1), CCND1 (gene 595); assay: LTEA_HepaRG_CCND1: Life Technologies and Expression Analysis (LTEA) Assay for Cyclin D1 (CCND1) using HepaRG (AID 2283451); conditions: mRNA level, 48 h; actives raise or lower the signal;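 for AC50: differentiated human HepaRG liver cells in serum-free induction medium; TaqMan qRT-PCR transcript level normalised to ACTB GAPDH and POLR2A housekeeping genes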
Method in brief: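 Human liver HepaRG line; 48 h dosing, 8 conc. ≤100 uM, 0.5% DMSO; TaqMan qRT-PCR mRNA, 3 housekeeping genes; bidirectional curve fit vs DMSO.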

[9] = CEETOX_H295R_ESTRADIOL: CeeTox H295R High-throughput Steroidogenesis Assay for Estradiol (AID 2283440); conditions: actives raise or lower the signal;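 note: estradiol secreted into medium quantified by LC-MS/MS after dansyl derivatisation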
Method in brief: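 Following OECD 456 with minor changes, H295R cells received 10 uM forskolin for 48 h and then test chemical for 48 h. Hormone output was read by HPLC-MS/MS, with cytotoxic concentrations diluted until MTT viability reached ≥70%.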

[10] = CEETOX_H295R_ESTRONE: CeeTox H295R High-throughput Steroidogenesis Assay for Estrone (AID 2283441); conditions: actives raise or lower the signal;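 note: estrone secreted into medium measured by LC-MS/MS after dansyl derivatization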;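 for AC50: human adrenal H295R cells prestimulated with forskolin for two days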
Method in brief: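 Forskolin-stimulated H295R cells are treated 48 h with chemical, and estrone in the medium is measured by LC-MS/MS. Activity is fitted in both directions relative to DMSO controls, with chemicals diluted until MTT viability reaches at least 70%.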

Measured: AC50

Chain of Fatty acid synthase (Homo sapiens) (P49327 whole entry, looked up): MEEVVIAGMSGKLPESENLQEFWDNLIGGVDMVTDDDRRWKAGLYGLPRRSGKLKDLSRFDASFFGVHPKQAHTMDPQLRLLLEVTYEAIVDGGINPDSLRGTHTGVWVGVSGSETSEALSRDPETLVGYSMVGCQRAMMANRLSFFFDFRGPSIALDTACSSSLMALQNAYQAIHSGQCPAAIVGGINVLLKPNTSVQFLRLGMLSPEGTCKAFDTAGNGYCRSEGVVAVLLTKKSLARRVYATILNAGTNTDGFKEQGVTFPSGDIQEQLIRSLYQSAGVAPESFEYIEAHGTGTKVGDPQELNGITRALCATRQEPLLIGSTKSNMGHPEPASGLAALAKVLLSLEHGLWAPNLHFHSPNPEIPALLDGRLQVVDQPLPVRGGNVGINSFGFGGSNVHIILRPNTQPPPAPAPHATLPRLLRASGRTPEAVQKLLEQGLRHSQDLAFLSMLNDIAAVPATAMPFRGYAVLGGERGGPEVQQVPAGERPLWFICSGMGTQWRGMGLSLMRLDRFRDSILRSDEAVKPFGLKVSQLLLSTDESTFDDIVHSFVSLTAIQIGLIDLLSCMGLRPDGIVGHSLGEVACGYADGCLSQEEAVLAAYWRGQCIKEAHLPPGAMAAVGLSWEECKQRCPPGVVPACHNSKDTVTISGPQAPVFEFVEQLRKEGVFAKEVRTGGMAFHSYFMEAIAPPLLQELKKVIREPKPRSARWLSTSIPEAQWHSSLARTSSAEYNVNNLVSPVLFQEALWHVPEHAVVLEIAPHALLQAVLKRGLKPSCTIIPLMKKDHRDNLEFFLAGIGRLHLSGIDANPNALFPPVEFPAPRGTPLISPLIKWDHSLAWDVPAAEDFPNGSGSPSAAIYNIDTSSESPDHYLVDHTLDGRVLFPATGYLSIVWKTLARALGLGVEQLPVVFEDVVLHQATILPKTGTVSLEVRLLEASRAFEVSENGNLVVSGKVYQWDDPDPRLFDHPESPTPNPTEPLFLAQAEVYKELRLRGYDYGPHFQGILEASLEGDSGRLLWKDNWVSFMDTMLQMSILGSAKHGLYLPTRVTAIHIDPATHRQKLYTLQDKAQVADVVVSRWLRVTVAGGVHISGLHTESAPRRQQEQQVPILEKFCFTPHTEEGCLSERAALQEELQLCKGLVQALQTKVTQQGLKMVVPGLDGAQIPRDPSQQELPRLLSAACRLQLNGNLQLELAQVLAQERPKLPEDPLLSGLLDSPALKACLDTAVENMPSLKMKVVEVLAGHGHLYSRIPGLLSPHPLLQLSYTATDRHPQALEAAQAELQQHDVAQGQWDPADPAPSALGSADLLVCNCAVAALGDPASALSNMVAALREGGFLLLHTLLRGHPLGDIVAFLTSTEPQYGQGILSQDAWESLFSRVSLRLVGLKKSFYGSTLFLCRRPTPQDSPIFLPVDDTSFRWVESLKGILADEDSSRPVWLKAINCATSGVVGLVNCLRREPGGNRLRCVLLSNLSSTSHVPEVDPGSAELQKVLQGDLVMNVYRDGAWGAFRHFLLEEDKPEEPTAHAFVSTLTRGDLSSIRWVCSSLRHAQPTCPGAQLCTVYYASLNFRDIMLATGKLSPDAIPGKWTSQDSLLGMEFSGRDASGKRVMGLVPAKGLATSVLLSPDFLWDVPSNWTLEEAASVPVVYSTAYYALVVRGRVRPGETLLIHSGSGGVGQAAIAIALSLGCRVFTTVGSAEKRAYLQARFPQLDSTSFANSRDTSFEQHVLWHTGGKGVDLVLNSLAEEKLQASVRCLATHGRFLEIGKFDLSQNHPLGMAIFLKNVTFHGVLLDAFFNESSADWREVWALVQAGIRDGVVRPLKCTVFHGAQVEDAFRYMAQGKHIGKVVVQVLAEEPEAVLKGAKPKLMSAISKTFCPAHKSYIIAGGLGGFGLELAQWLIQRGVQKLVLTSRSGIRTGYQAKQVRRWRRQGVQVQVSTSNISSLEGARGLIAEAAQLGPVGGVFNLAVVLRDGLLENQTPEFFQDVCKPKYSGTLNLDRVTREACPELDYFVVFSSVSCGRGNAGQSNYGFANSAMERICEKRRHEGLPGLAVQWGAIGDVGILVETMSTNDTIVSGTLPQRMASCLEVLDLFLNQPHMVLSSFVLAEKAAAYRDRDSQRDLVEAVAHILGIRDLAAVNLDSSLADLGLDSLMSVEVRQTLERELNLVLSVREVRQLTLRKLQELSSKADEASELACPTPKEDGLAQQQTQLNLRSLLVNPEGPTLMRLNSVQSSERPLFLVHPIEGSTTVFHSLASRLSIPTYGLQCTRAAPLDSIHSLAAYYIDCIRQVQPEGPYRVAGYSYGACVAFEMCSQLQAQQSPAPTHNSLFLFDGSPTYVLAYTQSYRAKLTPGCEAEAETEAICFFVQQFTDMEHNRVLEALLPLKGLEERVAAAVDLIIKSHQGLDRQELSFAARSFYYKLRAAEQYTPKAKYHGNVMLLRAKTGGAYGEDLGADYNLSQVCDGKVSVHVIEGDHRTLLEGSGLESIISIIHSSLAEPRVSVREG

Cc1cc(N=Nc2ccccc2C)ccc1N
active: [3] 2.5 µM | [4] 3.37 µM | [5] 2.9 µM | [7] 3.36 µM | [8] 39.2 µM
inactive: [1] | [2] | [6]

Cn1cc(-c2ccccc2)c(=O)c(-c2cccc(C(F)(F)F)c2)c1
active: [5] 9.92 µM | [7] 63.8 µM
not listed: [9] | [10]
inactive: all other assays above

CC(C)(O)c1cnn2c(-c3ccc(F)c(-c4c(F)cccc4C#N)c3)cnc2n1
active: [3] 0.251 µM
not listed: [9] | [10]
inactive: all other assays above

CCCCCCCCCCCCCN1CC(C)OC(C)C1 (centres undefined)
active: [2] 6.39 µM | [3] 8.46 µM
inactive: all other assays above

CCCCCOC(=O)c1ccccc1C(=O)OCCCCC
not listed: [1]
inactive: all other assays above

O=C(Nc1ccccc1)c1ccccc1I
active: [2] 25.7 µM | [3] 7.28 µM | [5] 13.2 µM | [8] 22 µM
inactive: all other assays above

O=C(Oc1ccc(Br)cc1)N1CCN2CCC1CC2
active: [2] 1.06 µM | [3] 1.3 µM | [5] 75.9 µM
not listed: [9] | [10]
inactive: all other assays above

Nc1ccc(Cc2ccc(N)cc2)cc1
active: [1] 24 µM | [2] 65.5 µM | [3] 3.84 µM
inactive: [4] | [5] | [7] | [8]

c1ccc(N=Nc2ccccc2)cc1
inactive: [1] | [4] | [5] | [6] | [7] | [8]

[As]#[In]
not listed: [1] | [9] | [10]
inactive: all other assays above

Oc1ccc2ccc3cccc4ccc1c2c34
active: [1] 35.7 µM | [2] 12.9 µM
not listed: [9] | [10]
inactive: all other assays above

COP(=S)(OC)SCN1C(=O)c2ccccc2C1=O
not listed: [9] | [10]
inactive: all other assays above

CC(C)N(Cc1ccccc1)C(=O)C(C)(C)C
inactive: [3] | [4] | [5] | [6] | [7] | [8]

CCOC(=O)[C@]1(c2ccccc2)Oc2ccccc2[C@@H]1N
inactive: [3] | [6]
active: [1] 2.9 µM | [2] 2.52 µM | [5] 41.6 µM | [7] 78.3 µM | [8] 77.5 µM

O=P(OCCCl)(OCCCl)OCCCl
not listed: [9] | [10]
inactive: all other assays above

CCOc1cccc(C2(N3CCN(c4ccccc4)CC3)CCC(C)CC2)c1 (centres undefined)
active: [2] 29.8 µM | [3] 35.5 µM
not listed: [9] | [10]
inactive: all other assays above

Cc1ccc(N)c(N)c1
not listed: [9] | [10]
inactive: all other assays above

Nc1ccc(N=Nc2ccccc2)cc1
inactive: [9] | [10]
active: [1] 68.7 µM | [2] 12.8 µM | [3] 75.6 µM | [4] 13 µM | [5] 21.6 µM | [7] 11.2 µM | [8] 28.8 µM

Nc1ccc(Cl)cc1N
active: [3] 1.89 µM | [4] 13.3 µM | [5] 37.9 µM | [7] 11.4 µM
inactive: [1] | [2] | [6] | [8]

Cc1cccc(N)c1N
inactive: [1] | [2] | [4] | [7]
active: [3] 15.4 µM | [5] 33.4 µM | [8] 50 µM

c1ccc(NNc2ccccc2)cc1
not listed: [2] | [9] | [10]
inactive: all other assays above

Cc1ccc(N=C=O)cc1N=C=O
active: [5] 15.9 µM | [7] 72.2 µM
not listed: [9] | [10]
inactive: all other assays above

CNC(=O)Oc1cccc2c1OC(C)(C)C2
active: [10] 0.494 µM
inactive: all other assays above

Nc1ccc(Oc2ccc(N)cc2)cc1
active: [1] 26.9 µM | [2] 1.21 µM | [3] 9.14 µM
inactive: [4] | [5] | [7] | [8]

CCC(C)c1ccc(O)cc1 (centres undefined)
not listed: [9] | [10]
inactive: all other assays above

O=[N+]([O-])c1ccc(Oc2ccc(Cl)cc2Cl)cc1
active: [5] 50 µM
not listed: [1] | [9] | [10]
inactive: all other assays above

CC(C)(C)C(O)(CCc1ccc(Cl)cc1)Cn1cncn1 (centres undefined)
inactive: [4] | [6] | [8]
active: [1] 5.75 µM | [2] 0.26 µM | [3] 0.121 µM | [5] 3.08 µM | [7] 88.7 µM

CCCCOC(=O)c1ccccc1C(=O)OCc1ccccc1
inactive: [4] | [5] | [6] | [7] | [8]

CS(=O)(=O)NC(=O)c1cc(Oc2ccc(C(F)(F)F)cc2Cl)ccc1[N+](=O)[O-]
inactive: [4] | [5] | [6] | [7] | [8]

N#CC(Br)(Br)C(N)=O
active: [3] 50 µM
inactive: [4] | [5] | [6] | [7] | [8]

C=CCc1ccc2c(c1)OCO2
inactive: [4] | [5] | [6] | [7] | [8]

CCCCCCCCOC(=O)c1ccc(C(=O)OCCCCCCCC)c(C(=O)OCCCCCCCC)c1
inactive: [4] | [5] | [6] | [7] | [8]
